Results published in PubChem BioAssay AID485346 (Sanford-Burnham Center for Chemical Genomics, 2010).
Out of some 330,000 compounds screened, about 10,000 (3%) were called active.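 Rule for the calls: active = inhibition of at least 50% at 8 µM in the primary screen; inactive = the rest.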 Many of the other results were omitted from the sample, so actives are more common in it than they were.

target: Protein Mdm4 (Homo sapiens) + E3 ubiquitin-protein ligase Mdm2 (Homo sapiens) (UniProt O15151+Q00987); assay: disruptors of Mdm2/MdmX RING complex – cell-based, luminescence, split luciferase, SaOS-2, uHTS, primary screen (AID 485346); settings: SaOS-2 split-luciferase Mdm2/MdmX complementation, at 8 µM, stronger effect = higher value
Sequence (O15151 whole entry, looked up): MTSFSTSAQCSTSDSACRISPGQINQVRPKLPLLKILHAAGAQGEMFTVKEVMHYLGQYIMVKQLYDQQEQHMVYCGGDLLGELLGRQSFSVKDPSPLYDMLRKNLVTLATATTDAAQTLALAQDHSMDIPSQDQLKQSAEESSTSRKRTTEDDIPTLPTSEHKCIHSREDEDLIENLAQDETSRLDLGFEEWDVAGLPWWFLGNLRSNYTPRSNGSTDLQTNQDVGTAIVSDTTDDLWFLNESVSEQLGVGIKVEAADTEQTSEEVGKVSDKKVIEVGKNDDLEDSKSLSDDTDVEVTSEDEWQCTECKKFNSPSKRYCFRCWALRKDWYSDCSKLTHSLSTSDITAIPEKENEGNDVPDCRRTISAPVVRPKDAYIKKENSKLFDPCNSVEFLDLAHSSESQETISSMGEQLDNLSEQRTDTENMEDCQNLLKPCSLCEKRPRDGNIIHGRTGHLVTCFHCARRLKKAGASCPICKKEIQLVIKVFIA
Sequence (Q00987 whole entry, looked up): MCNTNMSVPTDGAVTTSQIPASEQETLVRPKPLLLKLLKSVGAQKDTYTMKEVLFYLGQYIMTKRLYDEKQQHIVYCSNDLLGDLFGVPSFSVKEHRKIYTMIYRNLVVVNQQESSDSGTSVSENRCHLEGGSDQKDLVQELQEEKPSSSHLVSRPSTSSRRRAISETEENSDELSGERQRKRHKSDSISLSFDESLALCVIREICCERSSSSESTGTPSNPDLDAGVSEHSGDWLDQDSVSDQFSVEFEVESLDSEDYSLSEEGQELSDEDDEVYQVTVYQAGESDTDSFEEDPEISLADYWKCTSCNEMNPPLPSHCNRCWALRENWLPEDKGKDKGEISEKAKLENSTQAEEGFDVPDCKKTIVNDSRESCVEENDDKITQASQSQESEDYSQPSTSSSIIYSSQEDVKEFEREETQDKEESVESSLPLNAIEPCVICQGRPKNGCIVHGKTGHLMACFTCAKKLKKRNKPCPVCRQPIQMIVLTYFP

| SMILES | inhibition |
| --- | --- |
| Cc1cc(S(=O)(=O)N2CCOCC2)ccc1OCC(=O)Nc1cccc(C(F)(F)F)c1 | 23.2% (inactive) |
| Cc1nc(SCC(=O)Nc2cc(C)on2)c2c(C)c(C)sc2n1 | 79.8% (active) |
| CC(=NCc1ccco1)c1c(C(F)(F)F)[nH]n(-c2nc3ccccc3s2)c1=O | 0.099% (inactive) |
| CCc1cc2c(=O)n(-c3ccccc3)c(SCC(=O)O)nc2s1 | 0.424% (inactive) |
| O=C(CN1CCN(c2ccc(F)cc2)CC1)Nc1ccccc1 | 0.1% (inactive) |
| O=C(CSc1cccc2cccnc12)N/N=C/c1cccnc1 | 54.3% (active) |
| Cc1ccc(CNC(=O)c2cc(-c3ccccc3C)n(CC3CC(c4cccc([N+](=O)[O-])c4)=NO3)n2)cc1 (configuration not stated) | 26.5% (inactive) |
| N#Cc1ccc(C2=CC(=O)C[C@H](c3ccc(Cl)cc3)C2)cc1 | -22.1% (inactive) |
| O=C(NC1(C(F)(F)F)NC(=O)N(Cc2cccnc2)C1=O)c1ccccc1Cl (configuration not stated) | 1.79% (inactive) |
| COc1ccc(S(=O)(=O)N2CCCC(C(=O)Nc3ccc(NC(=O)c4ccccn4)cc3)C2)cc1 (configuration not stated) | -15.5% (inactive) |
| COc1ccc(-n2c(SCC(=O)Nc3sc4c(c3C#N)CCCC4)nnc2-c2ccc(O)cc2)cc1 | 33.8% (inactive) |
| COc1cc(NS(=O)(=O)c2ccc(NC(=O)c3ccc(S(=O)(=O)N4CCCCC4)cc3)cc2)ncn1 | 13.5% (inactive) |
| CCN(CC)CCC(c1cc(OC)c(OC)c(OC)c1)c1c(OC)cc(OC)c2c(-c3ccccc3)cc(=O)oc12 (configuration not stated) | 62.7% (active) |
| CC1=CC(C)(C)Nc2ccc(OC(=O)C(Cc3ccccc3)N3C(=O)C4CCCCC4C3=O)cc21 (configuration not stated) | 42.7% (inactive) |
| Cc1cc(C(=O)N/N=C/c2ccccn2)c2ccccc2n1 | -15.6% (inactive) |
| O=C(Nc1ccccc1Cl)/C(Cl)=C(\Cl)S(=O)c1ccccc1 (configuration not stated) | 93.6% (active) |
| NC(=O)c1c(NC(=O)CSc2nnc(-c3ccco3)n2N)sc2c1CCCC2 | 22.2% (inactive) |
| CC(C)CCN(C(=O)c1csnn1)C(C(=O)NC1CCCC1)c1ccccc1 (configuration not stated) | 1.25% (inactive) |
| CCCc1ccc(OCC(=O)NNC(=S)NC(=O)c2ccco2)cc1 | 50% (active) |

| SMILES | inhibition |
| --- | --- |
| Cc1ccc2occ(/C=N/NC(=O)c3ccccc3C)c(=O)c2c1 | 68.7% (active) |
| COc1ccc(NC(=O)CCCC2CCCCC2)c(OC)c1 | -13.7% (inactive) |
| Brc1ccc(C2CC(c3ccccc3)=Nc3ccccc3N2)cc1 (configuration not stated) | -130% (inactive) |
| COCc1cc(C)n(CC(=O)NCC2CCCO2)c(=O)c1C#N (configuration not stated) | -12.8% (inactive) |
| COc1ccc(NC(=O)CN(C)C(=O)c2cccc(S(=O)(=O)N3CCN(c4ccccc4)CC3)c2)cc1 | 17% (inactive) |
| COc1cccc(Cn2cc(/C=N/NC(=O)c3cc(O)cc(O)c3)c3ccccc32)c1 | 23.5% (inactive) |
| COc1ccc(CNC2CCCCC2)cc1 | 7.1% (inactive) |
| O=c1oc2ccccc2cc1-c1cn(-c2ccccc2)c(=S)[nH]1 | 88.3% (active) |
| O=C(NCCc1ccc(F)cc1)c1ccc(S(=O)(=O)N2CCCCC2)cc1 | 0.124% (inactive) |
| Cc1cccc(Nc2nc(-c3ccccc3)cs2)n1 | -222% (inactive) |
| O=C(c1cccc(S(=O)(=O)N2CCCC2)c1)N(Cc1ccco1)C1CCS(=O)(=O)C1 (configuration not stated) | 10.9% (inactive) |
| C=CC[C@@H](CC(=O)N[C@H](CO)Cc1ccccc1)C(=O)N[C@@H](COC(=O)[C@@H](CC=C)Cc1ccc(F)cc1)Cc1c[nH]c2ccccc12 | 16.4% (inactive) |
| Cc1ccc(NNC(=O)C2CCC2)cc1C | -2.12% (inactive) |
| CC(=O)N1CCC(N(C(=O)Nc2ccc(Cl)cc2)C(C)C)CC1 | -29% (inactive) |
| CC#CC[N+](C)(C)CCCCCC | -0.896% (inactive) |
| COc1cc(OC)c(OC)cc1/C=N/Nc1ncnc2c1[nH]c1ccc(C)cc12 | 78.4% (active) |
| COc1cc(/C=C/C(=O)OCC(=O)NCCCc2ccccc2)ccc1O | -15.8% (inactive) |
| CCS(=O)(=O)N1CCC(N2CCN(c3ccccc3)CC2)CC1 | 1.56% (inactive) |
| COc1ccc(N2CCC(CNC(=S)Nc3c(C)cccc3C)C2)cc1 (configuration not stated) | 0.075% (inactive) |

| SMILES | inhibition |
| --- | --- |
| CC(Nc1nc(N2CCN(CCO)CC2)nc2ccccc12)c1ccccc1 (configuration not stated) | -4.68% (inactive) |
| CC(=O)CCS(=O)(=O)c1ccc(C)c(C)c1 | 2.16% (inactive) |
| Cc1ccccc1C(CC(=O)c1cccs1)C(C#N)C#N (configuration not stated) | 75.4% (active) |
| CCn1c(CSCc2c(Cl)cccc2Cl)n[nH]c1=S | 7.91% (inactive) |
| CCOC(=O)C(C)N(c1ccccc1Cl)S(C)(=O)=O (configuration not stated) | 19% (inactive) |
| CS(=O)(=O)N(CC(O)Cn1c2ccccc2c2ccccc21)c1cccc2ccccc12 (configuration not stated) | 64.1% (active) |
| CCOC(=O)C1(CCOc2ccccc2)CCN(Cc2ccc(C#CCCO)cc2)CC1 | 27.4% (inactive) |
| C=CCOc1ccc(/C=C/C(=O)OC(C)C(=O)Nc2ccc(NC(C)=O)cc2)cc1 (configuration not stated) | 4.16% (inactive) |
| Cc1ccc(NC(=O)Nc2nnc(-c3ccncc3)s2)cc1 | 45.1% (inactive) |
| CCOc1ccc2nc(N(CCCN(C)C)C(=O)c3ccc(C(=O)c4ccccc4)cc3)sc2c1 | 48.2% (inactive) |
| COc1ccc(C(=O)O/N=C(\N)Cc2ccc(Cl)cc2Cl)cc1OC | 97.2% (active) |
| CC(C)NC(=O)N1CCN(c2ccncc2S(=O)(=O)N2CCCCC2)CC1 | 14.5% (inactive) |
| OC(CNCc1ccc2c(c1)OCO2)COc1ccccc1 (configuration not stated) | -15.2% (inactive) |
| NC(=O)COc1ccc(C23CC4CC(CC(C4)C2)C3)cc1 | -45% (inactive) |
| Cc1ccc(F)cc1S(=O)(=O)Nc1cccc(C(=O)N2CCCC(C(N)=O)C2)c1 (configuration not stated) | 17.8% (inactive) |
| O=C(CN1C(=O)c2cccnc2Oc2ccc(Cl)cc21)Nc1ccc(F)cc1 | 7.52% (inactive) |
| O=[N+]([O-])c1cccc2ncccc12 | 10.6% (inactive) |
| Cc1cc(NC(=O)COC(=O)/C=C/c2ccc(C)o2)no1 | 8.11% (inactive) |
| O=C(Nc1nonc1-c1ccc(Cl)cc1)c1ccco1 | 3.32% (inactive) |
